# Screens: PubChem, several laboratories
# This is a sample that favours compounds with a hit; in the whole collection about 3.6% have one here.
# esBAF inh – inhibitors of esBAF chromatin remodeling in mouse ES cells; 350,000 compounds, 2% hits; reporter increase, % at 12.5 µM; AID 602393; Bmi1-luciferase knock-in reporter, 24 h; 100% = twice the neutral-well signal; in the data active means activation above about 40%;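 further: a rise in the Bmi1 reporter signal indicates esBAF inhibition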
# MITF act – increases MITF-driven TRPM1 promoter luciferase signal; SK-MEL-5 TRPM1-promoter luciferase, 24 h; % of positive control, neutral wells = 0; 300,000 compounds, 0.75% hits; activation, % at 12.5 µM; AID 588334;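 active means mean activation of at least 80% with every replicate also reaching 80%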
# APOBEC3G inh – APOBEC3G (human) deaminase inhibition; recombinant A3G, ssDNA deamination FAM/TAMRA fluorescence; 330,000 compounds, 0.28% hits; inhibition, % at 20 µM; AID 493012;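 active means inhibition of at least 40% at 20 µM, with no more than 30% in the related APOBEC3A deaminase screen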
# PHOSPHO1 block – PHOSPHO1 (human) inhibition; Q8TCT1; recombinant PHOSPHO1, absorbance phosphatase assay; inhibition, % at 13.3 µM; 290,000 compounds, 1.1% hits; AID 1565; in the data active means inhibition above about 60%
# Target sequence (Q8TCT1 whole entry, looked up): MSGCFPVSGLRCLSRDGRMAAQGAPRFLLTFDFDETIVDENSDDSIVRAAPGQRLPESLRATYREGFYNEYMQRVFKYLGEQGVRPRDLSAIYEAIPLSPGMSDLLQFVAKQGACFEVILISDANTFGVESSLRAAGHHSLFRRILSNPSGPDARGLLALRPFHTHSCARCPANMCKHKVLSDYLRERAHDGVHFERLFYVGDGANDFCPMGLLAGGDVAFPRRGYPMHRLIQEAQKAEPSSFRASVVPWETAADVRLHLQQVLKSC
# Wnt bcat act – activates Wnt/beta-catenin signaling in a reporter cell assay. AID 743398. activator, plate reader. activation, % at 9.35 µM. 300,000 compounds, 1.2% hits; in the data active means activation above about 30%, passing the limit was not always enough
# A3A deaminase – blocks human APOBEC3A ssDNA deamination | P31941 | recombinant A3A, FAM/TAMRA ssDNA deamination fluorescence | inhibition, % at 20 µM | 330,000 compounds, 0.41% hits | AID 493011;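 active means at least 40% inhibition at 20 µM here, with at most 30% in a related deaminase screen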
# Target sequence (P31941 whole entry, looked up): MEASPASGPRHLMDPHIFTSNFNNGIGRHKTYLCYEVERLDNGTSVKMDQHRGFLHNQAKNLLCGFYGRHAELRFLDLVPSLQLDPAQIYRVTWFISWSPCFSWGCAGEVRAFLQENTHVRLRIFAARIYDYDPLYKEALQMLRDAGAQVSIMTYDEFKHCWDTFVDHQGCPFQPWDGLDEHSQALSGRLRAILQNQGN
# A3A conf – confirmation of human APOBEC3A DNA deaminase inhibitors; AID 493151; inhibition, % at 20 µM; 1,400 compounds, 63% hits; shares compounds with A3A deaminase; recombinant A3A, ssDNA deaminase UDG fluorescence assay;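 active means inhibition reaching a set limit, 80% of the first screen's cutoff, at 20 µM in any replicate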
# UDG A3A counter – inhibits UDG, flagging false APOBEC3A inhibitors | shares compounds with A3A deaminase | UDG counterscreen, FAM/TAMRA uracil oligo fluorescence | inhibition, % at 20 µM | 1,000 tested, under 10 active | AID 504714; call rule not given here
# Numbers stand for hits; - = inactive; ? = inconclusive; . = no result shown.
SMILES,esBAF inh,MITF act,APOBEC3G inh,PHOSPHO1 block,Wnt bcat act,A3A deaminase,A3A conf,UDG A3A counter
CCCCN1CN(S(=O)(=O)c2cccs2)c2nc3ccccc3nc21,.,.,.,-,.,.,.,.
Cc1noc(C)c1NC(=O)N(C)C[C@@H]1Oc2ccc(NC(=O)NC3CCCCC3)cc2C(=O)N([C@H](C)CO)C[C@@H]1C,-,.,.,.,.,.,.,.
CCN(Cc1ccc(OC)c(F)c1)C(=O)C1CCCO1 (stereo not drawn),-,-,-,-,-,56,32,-
COc1cccc(CNC(=O)c2cccc(S(=O)(=O)N3CCN(C)CC3)c2)c1,-,-,-,-,-,68,50,-
CCCCCn1ccc(=N)cc1,-,-,-,93,.,62,72,-
Cc1cccnc1NC(=O)CN1C(=O)COc2ccc(Cl)cc21,-,.,-,.,-,69,59,-
CCCCCCCn1ccc(=N)cc1,.,-,-,-,.,74,74,-
O=C(c1ccc(F)cc1)c1c[nH]c(C(=O)NCCCN2CCOCC2)c1,-,.,-,-,-,-,.,.
O=C(C[C@@H]1CC[C@@H](NC(=O)Nc2cc(F)ccc2F)[C@@H](CO)O1)NCc1ccccn1,-,.,.,.,.,.,.,.
COC(=O)CSc1nnc(-c2c[nH]c3ccccc23)o1,-,.,-,-,-,-,.,.
COc1ccc2nc(SCC(=O)NC(C)(C)C)[nH]c2c1,-,-,-,-,.,-,.,.
O=C1CCCC/C1=C\Nc1ccc(Cl)cn1,44,-,-,-,.,42,-,.
C[C@@H]1CN([C@H](C)CO)S(=O)(=O)c2ccc(C#C[C@@H](C)O)cc2O[C@@H]1CN(C)Cc1ccccc1,-,.,.,.,.,.,.,.
CCN(CC)CCCNC(=O)Cn1nc(-c2ccccc2)ccc1=O,-,-,-,-,.,-,.,.
Cc1ccccc1-c1nc2cc(Cl)ccc2c(=O)o1,.,-,-,-,-,-,.,.
CC(C)(C)N(NC(=O)Nc1ccc(Cl)c(Cl)c1)C(=O)c1ccccc1,-,-,-,-,-,40,-,.
Cc1cc(/C=N/NC(=O)c2cccc(N(C)C)c2)c(C)n1-c1cc(C(=O)O)cc(C(=O)O)c1,-,-,-,-,?,66,65,-
CCCNC(=O)[C@@H]1[C@@H](CO)[C@@H]2Cn3c(ccc(/C=C/c4ccccc4)c3=O)[C@H]1N2C(C)=O,-,.,.,.,.,.,.,.
CN(C)S(=O)(=O)c1ccc(N2CCCC2)c(C(=O)Nc2ccc(F)cc2F)c1,.,-,-,.,-,41,-,.
O=C([C@H]1[C@H](CO)[C@H]2Cn3c(ccc(-c4ccncc4)c3=O)[C@@H]1N2Cc1ccccc1)N1CCOCC1,-,.,.,.,.,.,.,.
CC(Oc1ccc(F)cc1)C(=O)Nc1cc(S(=O)(=O)N2CCCCC2)ccc1N1CCOCC1 (stereo not drawn),-,-,-,.,-,42,-,.
COCCn1c(Br)nc2c1c(=O)n(C)c(=O)n2C,.,-,-,-,-,48,-,-
Nc1cc(S(=O)(=O)Nc2ccccc2Cl)ccc1N1CCOCC1,-,-,-,-,-,-,.,.
C[C@@H]1CCCCO[C@H](CN(C)S(=O)(=O)c2cn(C)cn2)[C@@H](C)CN([C@@H](C)CO)C(=O)c2cc(NS(=O)(=O)c3cn(C)cn3)ccc2O1,-,.,.,.,.,.,.,.
CC[N+]1=CN(c2ccccc2)C(C)=CC1(C)C,.,-,-,-,-,61,-,.
SMILES,esBAF inh,MITF act,APOBEC3G inh,PHOSPHO1 block,Wnt bcat act,A3A deaminase,A3A conf,UDG A3A counter
Cc1ccc(OC(C)C(=O)Nc2ccc3c(c2)n(C)c(=O)n3C)c(C)c1 (stereo not drawn),-,.,-,-,-,84,-,.
COc1ccc(NC(=O)CN(C)C(=O)c2cccc(S(=O)(=O)N3CCN(C)CC3)c2)cc1,-,-,-,.,-,55,-,.
CNC(=O)/C(C#N)=C/c1ccc(-c2ccccc2[N+](=O)[O-])o1,.,-,-,-,-,-,.,.
O=C(O)/C(=C\c1ccc(Cl)c([N+](=O)[O-])c1)c1ccc(S(=O)(=O)N2CCCC2)s1,-,-,-,.,-,55,47,-
C/C=C/c1ccc([C@H]2[C@@H](CO)N(C(C)=O)[C@@H]2CNC(=O)c2ccccc2)cc1,-,.,.,.,.,.,.,.
O=C(Nc1nnc(-c2cccnc2)s1)c1cccs1,-,-,-,-,-,-,.,.
Cn1c(N)c(C(=O)COC(=O)COc2ccc(C#N)cc2)c(=O)n(C)c1=O,-,-,-,-,-,92,-,-
C[C@@H]1CN([C@H](C)CO)C(=O)Cc2cc(NS(=O)(=O)c3ccccc3)ccc2O[C@@H]1CN(C)S(=O)(=O)c1ccc(Cl)cc1,-,.,.,.,.,.,.,.
Cc1cc(/C=N/NC(=O)C(O)(c2ccccc2)c2ccccc2)c(C)n1-c1cccc(C(=O)O)c1,-,-,-,-,-,45,-,.
CN1CCN(S(=O)(=O)c2cccc(C(=O)N(C)CC(=O)Nc3ccc(F)c(F)c3F)c2)CC1,.,-,-,.,-,57,66,-
Cc1ccc(CNC(=O)CCNC(=O)c2ccc([N+](=O)[O-])cc2)cc1,-,-,-,.,-,46,41,-
CCOC(=O)C1=C(C)N=C2SC(C(=O)OC)=CC(=O)N2C1c1ccc(F)cc1 (stereo not drawn),-,-,-,-,.,54,-,-
C[C@H](CO)N1C[C@H](C)[C@H](CN(C)Cc2ccccn2)Oc2ncc(C#CC3CC3)cc2C1=O,-,.,.,.,.,.,.,.
Cc1[nH]n(-c2cccc(Cl)c2)c(=O)c1C=NCc1ccco1,.,105,-,-,-,44,-,.
CCN1CCN(c2ccc(S(=O)(=O)N3CCCCC3)cc2NC(=O)C(C)Oc2ccc(F)cc2)CC1 (stereo not drawn),-,-,-,.,-,-,.,.
Cc1ccc(NC(=O)CN2C(=O)S/C(=C/c3ccc(-c4cc(C(=O)O)ccc4C)o3)C2=O)cc1C,-,?,-,-,-,63,43,-
CCN1CCN(c2ccc(S(=O)(=O)N3CCCCC3)cc2NC(=O)c2sccc2C)CC1,-,-,-,.,-,69,64,-
C=CCN1/C(=C2/SC(=S)N(C)C2=O)Sc2ccccc21,.,.,-,-,.,96,64,.
CS(=O)(=O)NCCSc1nnnn1-c1ccccc1,.,-,-,-,.,-,.,.
Cc1cccc(C)c1NC(=O)C(C)Sc1n[nH]c(-c2ccncc2)n1 (stereo not drawn),-,-,-,-,-,82,-,-
COc1ccc(NC(=O)N2C[C@@H]3[C@H](c4ccccc42)[C@@H](CO)N3C(=O)C2CCCCC2)cc1,-,.,.,.,.,.,.,.
CC(C)NC(=O)N[C@@H]1CC[C@H](CCNS(=O)(=O)c2ccc(Cl)cc2)O[C@H]1CO,-,.,.,.,.,.,.,.
C[C@@H]1CCCCO[C@H](CN(C)C(=O)c2ccncc2)[C@H](C)CN([C@@H](C)CO)C(=O)c2cc(NS(=O)(=O)c3ccc(Cl)cc3)ccc2O1,-,.,.,.,.,.,.,.
CN(C)c1ccc(C(=O)/C=C/c2ccc(Br)cc2)cc1,-,-,-,-,-,-,.,.
